The nature of test [1]: qHTS RealTime-Glo MT Cell Viability Assay in HEK293 cells - 0 hour (AID 1224880). Further: top concentration of the series differs between compounds; nearly all actives have a fitted effect of over 45% in size. A digest of the protocol: (§1)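 Cells were seeded together with NanoLuc luciferase and a prosubstrate that viable cells reduce to a luciferase substrate. After a 5 h incubation at 37 C/5% CO2, compounds were added and luminescence was measured repeatedly during 40 h of treatment.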
Test [2] can be described thus: A CellTox Green Cytotoxicity Assay to monitor cytotoxicity in HEK293 cells - 32 hour (AID 1224881). Further: nearly all actives have a fitted effect of over 40% in size. A digest of the protocol: (§2)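 Nonlytic real-time cytotoxicity: HEK293 + CellTox Green reagent plated, 5 h preincubation, pintool compound addition (23 nL in DMSO), 37 C for 40 h, fluorescence measured at successive time points.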
The nature of test [3]: A CellTox Green Cytotoxicity Assay to monitor cytotoxicity in HepG2 cells - 0 hour (AID 1224882). Further: nearly all actives have a fitted effect of over 35% in size. Further: potency means the concentration at half of the fitted maximal effect. A digest of the protocol: (§3)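 Read-out is fluorescence of a cyanine dye excluded from live cells that stains DNA of dead HepG2 cells, with signal proportional to cytotoxicity. Plates were read at 0, 8, 16, 24, 32 and 40 h after compound addition.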
Test [4] in a line: A CellTox Green Cytotoxicity Assay to monitor cytotoxicity in HepG2 cells - 32 hour (AID 1224883). Further: nearly all actives have a fitted effect of over 50% in size. A digest of the protocol: as §3
The nature of test [5]: A CellTox Green Cytotoxicity Assay to monitor cytotoxicity in HEK293 cells - 8 hour (AID 1224884). Further: nearly all actives have a fitted effect of over 35% in size. An outline of the steps:
as §2

A short description of test [6]: qHTS RealTime-Glo MT Cell Viability Assay in HepG2 cells - 16 hour (AID 1224885). Further: nearly all actives have a fitted effect of over 50% in size. An outline of the steps: (§4)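 HepG2 suspension premixed with RealTime-Glo reagents is plated at 600 cells per well and left 5 h at 37 C/5% CO2. Compounds in DMSO then go in, and bioluminescence reflecting viable cell number is recorded over 40 h.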
Background: Quantitative high-throughput screening tests each substance at several concentrations.

Test [7] in a line: qHTS RealTime-Glo MT Cell Viability Assay in HEK293 cells - 24 hour (AID 1224886). Further: top concentration of the series differs between compounds; nearly all actives have a fitted effect of over 50% in size. A digest of the protocol:
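Reads taken at 0, 8, 16, 24, 32 and 40 h from the same wells. HEK293 cells (600/well) carried RealTime-Glo reagents from seeding, with compound added after a 5 h settle at 37 C.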

Test [8] in a line: qHTS RealTime-Glo MT Cell Viability Assay in HEK293 cells - 8 hour (AID 1224887). Further: top concentration of the series differs between compounds; nearly all actives have a fitted effect of over 50% in size. An outline of the steps:
as §1

The nature of test [9]: qHTS RealTime-Glo MT Cell Viability Assay in HepG2 cells - 0 hour (AID 1224889). Further: nearly all actives have a fitted effect of over 50% in size. A digest of the protocol:
as §4

Test [10] can be described thus: A CellTox Green Cytotoxicity Assay to monitor cytotoxicity in HepG2 cells - 8 hour (AID 1224890). Further: nearly all actives have a fitted effect of over 45% in size. A digest of the protocol:
as §3

Test [11] is described as follows: qHTS assay to identify small molecule antagonists of the estrogen receptor alpha (ER-alpha) signaling pathway using the BG1 cell line in the presence of 0.1 nM 17-beta-estradiol - cell viability counter screen (AID 1259241). Further: nearly all actives have a fitted effect of over 40% in size. A digest of the protocol: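 CellTiter-Fluor read (30 min, 37C) on ER-alpha/ERE-luc VM7Luc4E2 cells; 22 hr compound treatment; agonist 0.1 nM E2 final; same-well multiplex.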

The nature of test [12]: qHTS assay to identify small molecule antagonists of the androgen receptor (AR) signaling pathway using the MDA cell line in the presence of 0.5 nM R1881 - cell viability counter screen (AID 1259242). Further: nearly all actives have a fitted effect of over 45% in size. An outline of the steps: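 Counter screen for cytotoxicity run in the same wells as the AR antagonist reporter screen: MDA-kb2 cells were treated 16 hr with test compounds and 0.5 nM R1881, then live-cell protease activity was measured by fluorescence.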

Test [13] has as its target Estrogen receptor (Homo sapiens) (UniProt P03372). Briefly: qHTS assay to identify small molecule antagonists of the estrogen receptor alpha (ER-alpha) signaling pathway using the BG1 cell line in the presence of 0.1 nM 17-beta-estradiol (AID 1259244). Further: nearly all actives have a fitted effect of over 50% in size. A digest of the protocol:
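Cells: VM7Luc4E2, endogenous ER-alpha, 4x ERE-luc stable. Pre-culture 5 d, phenol red-free, charcoal-stripped FBS. Plated 24 h, compound + E2 0.1 nM final, 22 h 37C/5% CO2. Readout ONE-Glo luminescence.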

Test [14] in a line: qHTS assay to identify small molecule phospholipidosis (PLD) inducers (AID 1259344; active means well fitted curve in the direction sought with a large enough effect; an effect the other way counts as inactive or inconclusive). A digest of the protocol: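 HepG2 cells, 900/well, treated with compound plus LipidTOX Red for 24 h at 37 C; amiodarone positive and DMSO negative controls. Fixed with paraformaldehyde/Hoechst, then high-content imaging scored LipidTOX pit count and integrated intensity per well and per cell.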

Test [15] can be described thus: qHTS assay to identify small molecule HDAC inhibitors (AID 1259364). Further: top concentration of the series differs between compounds; nearly all actives have a fitted effect of over 45% in size. A digest of the protocol: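 Luminescence from a cell-permeant luminogenic class I/II HDAC substrate reports endogenous deacetylase activity in intact HCT-116 cells treated with compounds for 2 h.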
The nature of test [16]: qHTS assay to identify small molecule HDAC inhibitors - cell viability counter screen (AID 1259365). An outline of the steps: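 To flag cytotoxic hits, 1,500 wild-type HCT-116 cells per well, plated the day before, receive test compounds for 2hr at 37 C before CellTiter-Glo reagent and a luminescence read.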
Test [17] is described as follows: qHTS assay to identify small molecule agonists of the sonic hedgehog signaling (Shh) pathway - cell viability counter screen (AID 1259366). Further: nearly all actives have a fitted effect of over 50% in size. An outline of the steps:
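Fluorescence from CellTiter-Fluor reports live cells in this counter screen. NIH/3T3-derived Gli1-Luc reporter cells receive test compounds for 24hr at 37C; reagent goes in at 23hr.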

A short description of test [18]: A CellTox Green Cytotoxicity Assay to monitor cytotoxicity in HEK293 cells - 16 hour (AID 1224888). Further: nearly all actives have a fitted effect of over 35% in size. An outline of the steps:
as §2

Test [19] addresses Androgen receptor (Homo sapiens) (UniProt P10275). Nature of the test: qHTS assay to identify small molecule antagonists of the androgen receptor (AR) signaling pathway using the MDA cell line in the presence of 0.5 nM R1881 (AID 1259243). Further: nearly all actives have a fitted effect of over 50% in size. A digest of the protocol:
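Luciferase luminescence is the read-out: compounds are tested for suppressing 0.5 nM R1881-driven MMTV reporter activity in MDA-kb2 cells after 16 hr at 37C.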

Test [20] in a line: qHTS assay to identify small molecule antagonists of the sonic hedgehog signaling (Shh) pathway - cell viability counter screen (AID 1259367). Further: nearly all actives have a fitted effect of over 55% in size. A digest of the protocol:
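NIH/3T3-derived Gli1-Luc reporter cells, 2,000/well, plated 4 hr before compound addition, then stimulated with conditioned medium for 24 hr at 37C. Viability measured in the same wells by CellTiter-Fluor fluorescence, reagent added at 23 hr for 1 hr.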

Structures are written as SMILES. Values without a mark were called inactive. Inconclusive results are not listed. Calls of active or inactive are those of the source. Unless noted, the call rests on the fitted dose curve; in most records, active means well fitted curve in the direction sought with a large enough effect in the repeat runs; inconclusive means weak or mixed curves; inactive means no such curve, though single readings can be large; an effect the other way counts as inactive or inconclusive.
On the % scale 0 is the no-effect control and ±100 the full control effect.

Sequence of Estrogen receptor (Homo sapiens) (P03372 whole entry, looked up): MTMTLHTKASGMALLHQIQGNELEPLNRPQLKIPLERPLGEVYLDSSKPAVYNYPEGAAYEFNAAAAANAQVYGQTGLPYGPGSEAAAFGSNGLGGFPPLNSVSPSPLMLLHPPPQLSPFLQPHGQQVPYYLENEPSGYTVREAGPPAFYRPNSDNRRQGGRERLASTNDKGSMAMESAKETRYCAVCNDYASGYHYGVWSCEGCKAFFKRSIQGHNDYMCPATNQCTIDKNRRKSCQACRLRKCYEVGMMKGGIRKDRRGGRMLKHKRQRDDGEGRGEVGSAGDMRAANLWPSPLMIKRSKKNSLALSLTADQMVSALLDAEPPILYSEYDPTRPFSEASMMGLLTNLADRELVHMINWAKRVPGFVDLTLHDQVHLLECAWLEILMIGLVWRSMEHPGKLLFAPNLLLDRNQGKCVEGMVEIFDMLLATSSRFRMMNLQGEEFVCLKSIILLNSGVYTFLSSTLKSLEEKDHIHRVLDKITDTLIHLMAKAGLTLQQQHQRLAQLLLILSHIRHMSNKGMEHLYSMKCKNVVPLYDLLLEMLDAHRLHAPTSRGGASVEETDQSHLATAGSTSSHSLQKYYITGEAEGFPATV
Sequence of Androgen receptor (Homo sapiens) (P10275 whole entry, looked up): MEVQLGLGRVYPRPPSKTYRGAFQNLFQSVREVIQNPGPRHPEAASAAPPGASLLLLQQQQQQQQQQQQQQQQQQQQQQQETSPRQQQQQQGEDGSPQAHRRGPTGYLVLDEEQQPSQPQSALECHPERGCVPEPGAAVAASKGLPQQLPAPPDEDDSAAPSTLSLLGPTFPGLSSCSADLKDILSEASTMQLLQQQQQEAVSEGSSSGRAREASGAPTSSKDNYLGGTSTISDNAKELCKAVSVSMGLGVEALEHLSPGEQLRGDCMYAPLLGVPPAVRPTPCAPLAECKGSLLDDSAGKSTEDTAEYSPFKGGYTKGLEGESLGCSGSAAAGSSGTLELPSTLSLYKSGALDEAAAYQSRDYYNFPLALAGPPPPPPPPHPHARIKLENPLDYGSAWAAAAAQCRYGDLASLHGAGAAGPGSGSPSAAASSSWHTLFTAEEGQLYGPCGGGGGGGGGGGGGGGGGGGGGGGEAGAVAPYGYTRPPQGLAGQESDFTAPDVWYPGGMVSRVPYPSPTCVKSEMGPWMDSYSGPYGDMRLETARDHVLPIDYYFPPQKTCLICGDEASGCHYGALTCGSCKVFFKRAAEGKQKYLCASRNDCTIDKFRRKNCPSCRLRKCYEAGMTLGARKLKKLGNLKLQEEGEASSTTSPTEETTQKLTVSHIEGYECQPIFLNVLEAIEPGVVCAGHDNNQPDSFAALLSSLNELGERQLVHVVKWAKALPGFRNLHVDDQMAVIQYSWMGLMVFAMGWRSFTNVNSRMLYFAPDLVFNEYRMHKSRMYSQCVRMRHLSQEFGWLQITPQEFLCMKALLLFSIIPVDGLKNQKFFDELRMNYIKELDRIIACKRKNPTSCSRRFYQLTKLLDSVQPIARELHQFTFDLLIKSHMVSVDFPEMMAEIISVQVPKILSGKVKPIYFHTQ

Regarding `NCCNC(=O)c1ccc(Cl)cn1`, the outcome in [1], in test [6], in [11], in test [12], in [13] and in test [16] was inactive. Besides, the Potency result in test [2], in test [3], in test [4], in test [5], in [7] and in test [8] was “inactive” each time. Further, the Potency entry in test [9], in [10], in test [14], in [15] and in [17] was “inactive” each time.
Regarding `CCCC(=O)O[C@]1(C(=O)CCl)[C@@H](C)C[C@H]2[C@@H]3CCC4=CC(=O)C=C[C@]4(C)[C@@]3(F)C(=O)C[C@@]21C`, the result in test [1], in test [6], in [11], in test [12], in [13] and in [16] was inactive. Also, the result in test [20] was inactive. Moreover, the Potency result in [2], in test [3], in [4], in [5], in test [7] and in [8] was “inactive” throughout. The Potency entry in test [18], in test [9], in test [19], in [14], in [15] and in test [17] was “inactive” in each case.
For the molecule `CCc1cc(S(=O)(=O)O)c2cc(C(C)C)cccc1-2`, the molecule was called inactive in [1], in [6], in test [11], in [12], in [13] and in [16]. In [20], the molecule was called inactive. Further, the Potency result in test [2], in [3], in [4], in [5], in [7] and in test [8] was “inactive” in each case. The Potency entry in test [18], in [9], in [15] and in test [17] was “inactive” in each case. Besides, the PLD induction in test [14] is -3.58% [at 7.66 µM].
In the case of `N#CC1(O)CCCCC1`, the molecule was classed as inactive in test [1], in test [6], in test [11], in [12] and in [16]. The Potency result in test [2], in test [3], in [4], in test [5], in [7] and in [8] was “inactive” throughout. Besides, the Potency entry in test [18], in test [9] and in test [15] was “inactive” throughout.
For the molecule `OCc1ccccn1`, the outcome in test [1], in [6], in test [11], in test [12], in [13] and in test [16] was inactive. The molecule was classed as inactive in test [20]. Further, the Potency result in [2], in [3], in [4], in test [5], in test [7] and in test [8] was “inactive” each time. For the same molecule, the Potency result in [18], in test [9], in test [14], in test [15] and in test [17] was “inactive” in each case.
In the case of `C=CCOCC(O)CS(=O)(=O)O` (stereo not given), the outcome in test [1], in [6], in test [11], in [12], in test [13] and in [16] was inactive. Moreover, in [20], the molecule was called inactive. For the same molecule, the Potency entry in [2], in test [3], in test [4], in [5], in test [7] and in [8] was “inactive” each time. Besides, the Potency result in test [18], in test [10], in test [15] and in test [17] was “inactive” each time.
For the molecule `CC(=O)c1ccc(C)cc1`, the call in test [1], in [6], in test [11], in test [12], in [13] and in test [16] was inactive. The molecule was called inactive in [20]. Besides, the Potency entry in [2], in test [3], in test [4], in test [5], in [7] and in test [8] was “inactive” throughout. Moreover, the Potency result in [18], in test [9], in test [15] and in test [17] was “inactive” in each case.
`NC(=O)c1ncn([C@@H]2O[C@H](CO)[C@@H](O)[C@H]2O)c1N`: the outcome in [1], in test [6], in [11], in test [12], in test [13] and in test [16] was inactive. Further, the result in test [20] was inactive. Besides, the Potency result in test [2], in test [4], in test [5], in [7], in test [8] and in test [18] was “inactive” throughout. Further, the Potency result in test [9], in test [14], in [15] and in test [17] was “inactive” throughout. Moreover, the Potency in [3] was 10.7 µM (active).
As for `CCCOCC(C)OCC(C)O` (stereo not given), the call in [1], in test [6], in [11], in test [12], in [16] and in test [20] was inactive. Besides, the Potency entry in [2], in test [3], in [4], in [5], in test [7] and in test [8] was “inactive” throughout. For the same molecule, the Potency entry in test [18], in [9], in [19], in test [15] and in [17] was “inactive” in each case.

Source of the values: PubChem BioAssay (Tox21).
